The text below walks through data of PubChem BioAssay (NCATS).

Active and inactive are the calls of the source. Calls come from the whole dose curve.

This test is described as follows: qHTS drug screen for cell cycle checkpoint inhibitors in PARPi-resistant BRCA-mutant ovarian cancer cell lines. (AID 1963452). As to conditions: PEO1/OlaR viability, CellTiter-Glo luminescence, 96 h, stronger effect = lower value. The essentials:
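PEO1, PEO4 and PEO1/OlaR ovarian cancer cells, 600 per well, exposed 96 h at 37C to a dilution series. Viability read by CellTiter-Glo luminescence, normalized to DMSO and empty wells; activity summarized as Z-AUC.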
On the technique in general: Quantitative high-throughput screening tests each substance at several concentrations.

[1] abbreviates: measured here: PEO1 parental Z-AUC.

Consider `Cc1ccc(C(=O)c2cc(O)c(O)c([N+](=O)[O-])c2)cc1`, for which the Z-AUC was -0.393 (inactive). In addition, under setting [1], the Z-AUC is -0.655. Also, the Z-AUC (measured here: PEO4 Z-AUC) is -0.817.
With `CCC(C)(Oc1ccc(C2(c3ccc(OC(C)(CC)C(=O)O)cc3)CCCCC2)cc1)C(=O)O` (stereo not given), the Z-AUC is 0.486 (inactive). Moreover, under setting [1], the Z-AUC was found to be 0.92. Besides, the Z-AUC (measured here: PEO4 Z-AUC) came out at 0.795.
On the same counts, the results for `O=C(NOCC1CC1)c1ccc(F)c(F)c1Nc1ccc(I)cc1Cl` are 0.682 (inactive), -0.295 and 0.149.
On to `C[C@@H](N)C1CCC(C(=O)Nc2ccncc2)CC1` (stereo not given in full), for which the Z-AUC is 0.275 (inactive). The Z-AUC under setting [1] was found to be 0.543. Also, the Z-AUC (measured here: PEO4 Z-AUC) came out at 0.552.
On the same counts, the results for `COCCCOc1ccnc(CS(=O)c2nc3ccccc3[nH]2)c1C` (stereo not given) are -0.249 (inactive), -0.578 and -0.176.
With `CCOC(=O)C(C)Oc1cccc2c(=O)n(CC(=O)Nc3ccc4c(c3)OCCO4)ccc12` (stereo not given), the Z-AUC is 0.881 (inactive). Moreover, the Z-AUC under setting [1] came out at 0.435. Moreover, the Z-AUC (measured here: PEO4 Z-AUC) is 0.282.
On the same counts, the results for `O=C(NCC1CCCCN1)c1cc(OCC(F)(F)F)ccc1OCC(F)(F)F` (stereo not given) are -0.39 (inactive), -0.839 and -1.07.
Regarding `CC1(C)CCC(C)(C)c2cc(NC(=O)c3ccc(C(=O)O)cc3)ccc21`, the Z-AUC is 0.358 (inactive). Further, the Z-AUC under setting [1] turned out to be 0.445. Further, for the setting “measured here: PEO4 Z-AUC”, the Z-AUC was -0.341.
On to `CC(=O)NC[C@H]1CN(c2ccc(N3CCOCC3)c(F)c2)C(=O)O1`, for which the Z-AUC is -0.303 (inactive). Moreover, the Z-AUC under setting [1] is -0.362. Besides, the Z-AUC (measured here: PEO4 Z-AUC) is -0.619.
In the case of `O=C(O)CCNC(=O)c1ccc(N=Nc2ccc(O)c(C(=O)O)c2)cc1`, the Z-AUC was -0.101 (inactive). Also, the Z-AUC under setting [1] was found to be 0.264. Besides, the Z-AUC (measured here: PEO4 Z-AUC) was 0.361.
Take `CC1Cc2ccccc2N1NC(=O)c1ccc(Cl)c(S(N)(=O)=O)c1` (stereo not given): the Z-AUC is -0.461 (inactive). Further, the Z-AUC under setting [1] is -0.0256. Under “measured here: PEO4 Z-AUC”, the Z-AUC stood at 0.0474.
On the same counts, the results for `Cc1nc(Nc2ncc(C(=O)Nc3c(C)cccc3Cl)s2)cc(N2CCN(CCO)CC2)n1` are -3.38 (inactive), -2.38 and -0.444.
On the same counts, the results for `O=c1cc(N2CCOCC2)oc2c(-c3ccccc3)cccc12` are 0.98 (inactive), 0.743 and 0.809.
On the same counts, the results for `CC(C)c1ccc2oc3nc(N)c(C(=O)O)cc3c(=O)c2c1` are -0.387 (inactive), 0.341 and 0.263.
Take `Clc1ccc(C(Cn2ccnc2)OCc2ccsc2Cl)c(Cl)c1` (stereo not given): the Z-AUC is -0.189 (inactive). In addition, the Z-AUC under setting [1] was -0.0624. The Z-AUC (measured here: PEO4 Z-AUC) is 0.0924.
On the same counts, the results for `COc1cc2c(cc1OC)C1CC(=O)C(CC(C)C)CN1CC2` (stereo not given) are 0.0378 (inactive), 0.296 and 0.889.
On the same counts, the results for `O=C(O)c1cc(=O)c2c(OCC(O)COc3cccc4oc(C(=O)O)cc(=O)c34)cccc2o1` are 1.18 (inactive), 1.06 and 1.
On the same counts, the results for `O=Nc1c(-c2c(O)[nH]c3cc(Br)ccc23)[nH]c2ccccc12` are -0.607 (inactive), -0.18 and -0.803.
As to `c1cnc2cc3c(cc2n1)C1CNCC3C1`, the Z-AUC was -0.725 (inactive). Moreover, the Z-AUC under setting [1] was -0.804. For the same compound, where the note is “measured here: PEO4 Z-AUC”, the Z-AUC was -0.403.
On the same counts, the results for `C[Se]CCC(N)C(=O)O` (stereo not given) are 0.282 (inactive), 1.03 and 1.31.
Consider `NC(=NCc1ccccc1)NC(=O)c1nc(Cl)c(N)nc1N`, for which the Z-AUC was -0.929 (inactive). For the same compound, the Z-AUC under setting [1] is -0.393. Also, the Z-AUC (measured here: PEO4 Z-AUC) is -0.0693.
On the same counts, the results for `NNc1nncc2ccccc12` are 0.571 (inactive), 0.709 and 0.892.
On the same counts, the results for `Clc1ccc(C(Cn2ccnc2)OCc2c(Cl)cccc2Cl)c(Cl)c1` (stereo not given) are 0.975 (inactive), 0.252 and 0.49.
On the same counts, the results for `Cc1cc2cc3c(C)cc(=O)oc3c(C)c2o1` are 0.166 (inactive), 0.892 and 0.841.
As for `COc1ccc(C2(C#N)CCC(C(=O)O)CC2)cc1OC1CCCC1` (stereo not given), the Z-AUC was 0.982 (inactive). The Z-AUC under setting [1] amounted to 1.47. Also, the Z-AUC (measured here: PEO4 Z-AUC) turned out to be 0.858.
On the same counts, the results for `CC1(C)NC(=O)N(c2ccc([N+](=O)[O-])c(C(F)(F)F)c2)C1=O` are 1.11 (inactive), 0.722 and 0.784.
On the same counts, the results for `O=C(NC(Cc1cc(=O)[nH]c2ccccc12)C(=O)O)c1ccc(Cl)cc1` (stereo not given) are -0.00865 (inactive), 0.872 and 1.04.
On the same counts, the results for `Clc1ccc(C(Cn2ccnc2)OCc2ccc(Sc3ccccc3)cc2)c(Cl)c1` (stereo not given) are -1.08 (inactive), -0.535 and -0.326.
With `CCCOc1ccc2nc(NC(=O)OC)[nH]c2c1`, the Z-AUC was -0.576 (inactive). In addition, the Z-AUC under setting [1] is -0.504. Where the note is “measured here: PEO4 Z-AUC”, the Z-AUC is -0.563.
As for `CCCCCCCCCCCCCCCCCCCCCCO`, the Z-AUC was 0.761 (inactive). For the same compound, the Z-AUC under setting [1] stood at 0.472. In addition, the Z-AUC (measured here: PEO4 Z-AUC) turned out to be 0.414.
On the same counts, the results for `O=C(O)c1cccc(-c2noc(-c3ccccc3F)n2)c1` are 0.225 (inactive), 0.852 and 1.3.
On the same counts, the results for `Cc1cc(C2CCCCC2)n(O)c(=O)c1` are 0.662 (inactive), 0.159 and -0.0703.
On to `CC(S)C(=O)NCC(=O)O` (stereo not given), for which the Z-AUC was -0.465 (inactive). Also, the Z-AUC under setting [1] was found to be 0.365. Moreover, the Z-AUC (measured here: PEO4 Z-AUC) was 0.0416.
In the case of `O=P(O)(O)C(O)(Cn1ccnc1)P(=O)(O)O`, the Z-AUC is 1.02 (inactive). In addition, the Z-AUC under setting [1] is 1.58. The Z-AUC (measured here: PEO4 Z-AUC) is 2.08.
On the same counts, the results for `Cc1ccc(NC(=O)c2ccc(CN3CCN(C)CC3)cc2)cc1Nc1nccc(-c2cccnc2)n1` are -0.776 (inactive), -0.808 and -0.886.
